We go through nine compounds from PubChem BioAssay.

The nature of test [1]: inhibitors of TNFa-induced NFkB p65 translocation, primary screen, imaging, HUVEC, MLSMR starter and 10KST1 sets (AID 438).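 For inhibition: signal is the nuclear over cytoplasmic p65 intensity ratio per well.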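 Note: compound added about 3h40 before a 20 min TNFalpha stimulation.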 The following applies: HUVEC TNFa-induced p65 nuclear translocation; cell count: measured here: nuclei count (cytotoxicity indicator), at 2.08 µM; inhibition: at 2 µM, stronger effect = higher value, 0% TNFa-plus-vehicle, 100% no-TNFa wells.
Test [2] can be described thus: reduction of polyQ htt aggregates in cells – imaging, exon1htt(103Q)mCFP cells, high-content imaging, primary screen (AID 483;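 active = visual image review flags a hit and inhibition of aggregation exceeds 20%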;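 note: compound exposure lasted 3 days before fixation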;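 for nuclei count: percent of the per-plate median nuclei count of sample wells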). The following applies: exon1htt(103Q)mCFP cell line, aggregate imaging, at 2 µM; inhibition of aggregation: stronger effect = higher value; nuclei count: measured here: cell count, toxicity.
Test [3] can be described thus: endothelial E-selectin expression blockers – imaging, HUVEC, immunofluorescence, MLSMR starter and 10KST1 sets, primary screen (AID 487;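 active = visually confirmed hit in the image check and inhibition above 20%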;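 for inhibition: signal is fraction of cell area covered by stained E-selectin grains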;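 for nuclei count: 100% = median nuclei count of all wells on the same plate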). The following applies: HUVEC TNFalpha-induced E-selectin immunofluorescence imaging, at 2 µM; inhibition: stronger effect = higher value; nuclei count: measured here: cell number, toxicity.
The target of test [4] is Voltage-gated potassium channel subunit beta-2 (Rattus norvegicus) (UniProt P62483). Description: inhibitors of rat Kvbeta2 reductase activity – biochemical, NADPH fluorescence, primary screen (AID 622;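 active = fluorescence slope higher than the sample average by over 3 SD, cut at about -0.22 in these data, passing the limit was not always enough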;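 note: slope of raw intensity against log time taken from 70 to 1610 s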). The following applies: recombinant KvBeta, 4-cyanobenzaldehyde reduction, at 10 µM, stronger effect = higher value.
Test [5] has the same target. Description: enhancers of rat Kvbeta2 NADPH turnover – biochemical, NADPH fluorescence, primary screen (AID 623;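 active = NADPH fluorescence slope more negative than the mean of all samples by about 3 SD, 99.7% confidence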;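 note: fluorescence intensity change per second fitted from 20 to 320 s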). The following applies: Recombinant KvBeta, NADPH fluorescence decrease slope, 10 min; at 10 µM; stronger effect = lower value.
Test [6] has as its target Alpha-2C adrenergic receptor (Homo sapiens) (UniProt P18825). Description: compounds altering alpha2C-coupled GIRK flux – cell-based, HEK293 alpha2C/GIRK1/2, thallium flux, primary screen (AID 624;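 active = fluorescence slope after compound addition differing from the mean of all screened samples at 99.7% confidence, in either direction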;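 note: slope of fluorescence ratio to pre-addition baseline per second over 15 to 24 s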). The following applies: thallium flux BTC fluorescence, at 10 µM, actives lie on both sides.
A short description of test [7]: blockers of RIG-like receptor reporter activation – cell-based, Sendai virus stimulus, luciferase, 10K MLSCN set, TLR/RLR signaling modifier project, primary screen (AID 602276;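 active = inhibition at or above 50% at 10 µM; inactive = inhibition below 50%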;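 note: firefly luciferase from ISG56 promoter only with Renilla not read in this screen; 0% = Sendai virus plus DMSO and 100% = medium plus DMSO without virus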). The following applies: HEK293 RL24 IRF3 luciferase reporter, at 10 µM, stronger effect = higher value.
A short description of test [8]: TLR3 IRF3 reporter activation blockers – cell-based, poly I:C stimulus, luciferase, 10K MLSCN set, primary screen (AID 602277;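 active = inhibition of the reporter signal at or above 50%; inactive = inhibition below 50%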). The following applies: HEK293-TLR3 RL24 IRF3 luciferase reporter, at 10 µM, stronger effect = higher value.

Each structure is given as a SMILES string. Activity calls are given as the source filed them.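 Rule for the calls, unless noted: active = inhibition above 20% together with a positive visual image hit; inconclusive = visual image hit but inhibition not above 20%; inactive = no visual image hit.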

Alpha-2C adrenergic receptor (Homo sapiens), sequence (P18825 whole entry, looked up): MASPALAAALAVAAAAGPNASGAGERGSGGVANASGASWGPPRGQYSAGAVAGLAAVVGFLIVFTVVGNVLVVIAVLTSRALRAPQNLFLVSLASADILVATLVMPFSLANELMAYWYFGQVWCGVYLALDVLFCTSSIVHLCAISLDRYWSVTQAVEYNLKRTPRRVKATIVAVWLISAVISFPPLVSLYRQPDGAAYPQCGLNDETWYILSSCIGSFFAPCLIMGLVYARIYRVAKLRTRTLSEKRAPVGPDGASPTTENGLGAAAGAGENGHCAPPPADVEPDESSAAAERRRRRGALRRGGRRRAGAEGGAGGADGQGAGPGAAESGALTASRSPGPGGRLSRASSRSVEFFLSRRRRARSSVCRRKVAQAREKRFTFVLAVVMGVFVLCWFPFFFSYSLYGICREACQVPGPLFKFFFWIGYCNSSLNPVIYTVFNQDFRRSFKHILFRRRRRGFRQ
Voltage-gated potassium channel subunit beta-2 (Rattus norvegicus), sequence (P62483 whole entry, looked up): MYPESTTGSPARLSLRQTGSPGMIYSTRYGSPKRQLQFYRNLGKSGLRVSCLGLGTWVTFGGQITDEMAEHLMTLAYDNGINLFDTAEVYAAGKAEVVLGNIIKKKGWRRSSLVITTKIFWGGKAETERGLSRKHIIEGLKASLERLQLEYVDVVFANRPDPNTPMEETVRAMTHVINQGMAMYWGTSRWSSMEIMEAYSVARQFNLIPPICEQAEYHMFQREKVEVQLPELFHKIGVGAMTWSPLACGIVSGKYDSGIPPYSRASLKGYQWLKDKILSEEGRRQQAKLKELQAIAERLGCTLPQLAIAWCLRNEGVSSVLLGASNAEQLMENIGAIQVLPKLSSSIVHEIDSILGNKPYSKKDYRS

Turning to `Cc1ccc(S(=O)(=O)N2CCC(C(=O)N3CCN(Cc4ccccc4)CC3)CC2)cc1`, the cell count in test [1] stood at 659. Further, the inhibition in test [1] was -14% (inactive); in test [3] it was -40.7% (inactive); in test [7], 8.56% (inactive); in test [8], 16.4% (inactive). The inhibition of aggregation in test [2] is 19% (inactive). In addition, the nuclei count in test [2] came out at 110%; in test [3] it was 106%. Further, in test [4], the fluorescence slope is -0.518 (inactive). Also, the NADPH fluorescence slope in test [5] was -1.5e-05 (inactive). In test [6], the slope is 0.0064 (inactive).
Regarding `CC(C)(C)n1nnnc1C(c1cccs1)N1CCN(Cc2ccccc2)CC1` (centres undefined), in test [1], the cell count stood at 482. For the same compound, the inhibition was -5.1% (inactive) in test [1], -163% (inactive) in test [3], 15.9% (inactive) in test [7] and 17.6% (inactive) in test [8]. For the same compound, in test [2], the inhibition of aggregation is 0% (inactive). For the same compound, the nuclei count in test [2] turned out to be 100%; in test [3], 230%. Also, in test [4], the fluorescence slope was -0.606 (inactive). The NADPH fluorescence slope in test [5] is -6.2e-06 (inactive). In addition, the slope in test [6] is 0.00586 (inactive).
Take `Cc1ccc(Nc2cc(-n3nc(C)cc3C)ncn2)cc1`: the cell count in test [1] amounted to 378. Moreover, the inhibition in test [1] is 5.2% (inactive); in test [3], -14.1% (inactive); in test [7] it was -0.371% (inactive); in test [8], -15.8% (inactive). In test [2], the inhibition of aggregation was -9.7% (inactive). Further, the nuclei count turned out to be 99.7% in test [2] and 101% in test [3]. In addition, the fluorescence slope in test [4] was -0.442 (inactive). The NADPH fluorescence slope in test [5] was -3.4e-05 (inactive). In test [6], the slope is 0.00717 (inactive).
In the case of `COc1cc(NC(=O)c2nccnc2C(=O)O)cc(OC)c1`, the cell count in test [1] is 856. The inhibition was 1.2% (inactive) in test [1], -30.5% (inactive) in test [3], -3.73% (inactive) in test [7] and 6.75% (inactive) in test [8]. Moreover, in test [2], the inhibition of aggregation is -12.8% (inactive). In addition, the nuclei count in test [2] was found to be 81.8%; in test [3] it was 117%. For the same compound, in test [4], the fluorescence slope is -0.554 (inactive). Besides, the NADPH fluorescence slope in test [5] was -2e-05 (inactive). In addition, in test [6], the slope was 0.00607 (inactive).
With `CCOc1ccc2[nH]c(O)c(NC(C)=O)c2c1`, the cell count in test [1] was determined as 645. For the same compound, the inhibition was -20.5% (inactive) in test [1], 43.8% (inactive) in test [3], 10.2% (inactive) in test [7] and 16.9% (inactive) in test [8]. Also, in test [2], the inhibition of aggregation was 5.7% (inactive). The values for the nuclei count in test [2] and in test [3] were 104% and 101%, respectively. The fluorescence slope in test [4] is -0.361 (inactive). Further, the NADPH fluorescence slope in test [5] was -5.8e-05 (inactive). In addition, in test [6], the slope is 0.00431 (inactive).
`CC12CCC(C(=O)O)(c3nc(C#N)c(C#N)nc31)C2(C)C` (centres undefined): the cell count in test [1] stood at 437. The inhibition in test [1] is -4.7% (inactive); in test [3] it was -15.3% (inactive); in test [7] it was 15.9% (inactive); in test [8], 21.6% (inactive). Besides, in test [2], the inhibition of aggregation is 26.3% (inactive). The nuclei count is 90.9% in test [2] and 106% in test [3]. Also, the fluorescence slope in test [4] was -0.618 (inactive). For the same compound, the NADPH fluorescence slope in test [5] was -3.8e-05 (inactive). The slope in test [6] is 0.0041 (inactive).
Turning to `COC(=O)C1=C(C)Nc2ncnn2C1c1ccc(C)o1` (centres undefined), the cell count in test [1] was determined as 620. For the same compound, the inhibition in test [1] was 4.7% (inactive); in test [3], 9.8% (inactive); in test [7] it was -15.9% (inactive); in test [8] it was -6.27% (inactive). In test [2], the inhibition of aggregation was -58.3% (inactive). In addition, the nuclei count in test [2] stood at 95.5%; in test [3], 108%. Further, the fluorescence slope in test [4] is -0.581 (inactive). For the same compound, the NADPH fluorescence slope in test [5] was -8.1e-06 (inactive). Moreover, in test [6], the slope was 0.0055 (inactive).
`CCOC(=O)c1sc(NC(=O)COC(=O)Cn2cnc3ccccc32)c(C(=O)OCC)c1C`: in test [1], the cell count is 398. Besides, the inhibition in test [1] was 4.3% (inactive); in test [3], -109% (inactive); in test [7] it was 13.7% (inactive); in test [8], -7.45% (inactive). The inhibition of aggregation in test [2] was 2.6% (inactive). Moreover, the nuclei count in test [2] came out at 90.6%; in test [3], 115%. Also, the fluorescence slope in test [4] was -0.613 (inactive). Besides, the NADPH fluorescence slope in test [5] was -3e-05 (inactive). Besides, the slope in test [6] was 0.00913 (inactive).
For the compound `O=C(CCSc1ccccc1)Nc1ccc(S(=O)(=O)N2CCOCC2)cc1`, in test [1], the cell count came out at 381. The inhibition was 5.2% (inactive) in test [1], -102% (inactive) in test [3], 18.1% (inactive) in test [7] and 11.6% (inactive) in test [8]. Moreover, in test [2], the inhibition of aggregation was 8.5% (inactive). For the same compound, the nuclei count in test [2] was 105%; in test [3], 109%. Besides, the fluorescence slope in test [4] is -0.53 (inactive). Besides, the NADPH fluorescence slope in test [5] is -5.2e-06 (inactive). Moreover, the slope in test [6] was 0.00555 (inactive).
